This is part of a sample that, as a whole, favours compounds with a hit. Of some 83,000 tested, about 20% had one in any assay.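 Step 1: grow cells in 96-well plates. Step 2: add test compound at a single concentration. Step 3: incubate 48 h. Step 4: record percent growth.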 Active and inactive are the calls of the source. How the source made its calls: active means growth percent below 10; inactive means the rest.
Key:
Assay in all cases: NCI-60 one-dose screen, 48 h (100 = growth as untreated, 0 = no growth, -100 = all killed)
Conditions in all cases: 10 µM unless noted
[1] = system: RPMI-8226 leukemia
[2] = system: OVCAR-8 ovarian
[3] = system: OVCAR-5 ovarian
[4] = system: OVCAR-4 ovarian
[5] = system: SK-OV-3 ovarian
[6] = system: IGROV1 ovarian
[7] = system: OVCAR-3 ovarian
[8] = system: HS 578T breast
[9] = system: NCI/ADR-RES ovarian
[10] = system: T-47D breast

Measured: growth

CCC1=C(c2ccc(OC)cc2)C(C)(C)Oc2cc(O)c(CN3CCCC3)cc21
inactive: [1] 57.5% | [2] 95.4% | [3] 81.9% | [4] 99.3% | [5] 89.2% | [6] 87.1% | [7] 83.4% | [8] 86% | [9] 84.6% | [10] 68.2%

O=C1C(=O)c2ccc(Br)cc2-c2cc(Br)ccc21
inactive: [1] 25.9% | [3] 113% | [5] 81% | [6] 68.7% | [8] 86.4% | [10] 20%
active: [2] -1.14% | [4] -99% | [7] -48.6% | [9] -29.2%

Nc1ccc(C2=NN(c3ccccc3)C(c3ccc(Cl)cc3)C2)cc1 (stereo not given)
active: [1] -20.1%
inactive: [2] 81.8% | [3] 84.2% | [4] 96.7% | [5] 90.1% | [6] 94.5% | [7] 51.7% | [8] 102% | [9] 89.6% | [10] 63.8%

CC/C(=C\c1ccc(N(C)C)cc1)c1nc2ccccc2c(=O)[nH]1
inactive: [1] 79.4% | [2] 106% | [3] 92.9% | [4] 95.8% | [5] 109% | [6] 66.4% | [7] 116% | [8] 328% | [9] 98.3% | [10] 79.2%

COc1cc(-c2cc(C(=O)Nc3nc4ccccc4s3)nc3cc(-c4ccccc4)nn23)cc(OC)c1OC
inactive: [1] 73.7% | [2] 60.2% | [3] 106% | [4] 82.5% | [5] 97.7% | [6] 99.7% | [7] 48.1% | [8] 62.1% | [9] 73.3% | [10] 83.7%

c1cnc2n[nH]c(Nc3ncnc4c3sc3ncccc34)c2c1
inactive: [1] 88.1% | [2] 96.8% | [3] 93.2% | [4] 102% | [5] 102% | [6] 109% | [7] 111% | [8] 117% | [9] 104% | [10] 93.5%

COC(=O)CCC1=C(CC(=O)OC)C(C)=N/C1=C\c1[nH]c(-c2ccc[nH]2)cc1OC
inactive: [3] 65% | [4] 27.4% | [5] 64.6% | [6] 42.1% | [7] 17.4% | [8] 52.2% | [9] 17.5% | [10] 40.1%
active: [1] -42.3% | [2] 9.85%

N#CCCCCCn1c2ccccc2c2c3c(c4c5ccccc5[nH]c4c21)C(=O)N(O)C3=O
active: [1] -18.3% | [2] 7.06% | [3] -18.3% | [6] -1.36% | [7] -13.4%
inactive: [4] 19.5% | [5] 41.3% | [8] 19.8% | [9] 67.9% | [10] 14.2%

CC(C)[C@]12O[C@H]1[C@@H]1O[C@]13[C@]1(O[C@H]1C[C@H]1C4=C(CC[C@@]13C)C(=O)OC4)[C@@H]2OC(=O)CN(C)C
active: [6] -17.1% | [7] -1.74% | [8] -0.647% | [9] -5.71%
inactive: [1] 14.7% | [2] 14.9% | [3] 26.7% | [4] 21.1% | [5] 52.1% | [10] 27.2%

O=C(CCc1nnc(SCc2ccccc2)s1)c1nc2ccccc2[nH]1
inactive: [1] 82.9% | [2] 98.7% | [3] 99.2% | [4] 85.7% | [5] 103% | [6] 103% | [7] 106% | [8] 106% | [9] 87.1% | [10] 95%

O=C1C2C3C=CC(O3)C2C(=O)N1Nc1ccccc1 (stereo not given)
inactive: [1] 108% | [2] 105% | [3] 97.4% | [4] 102% | [5] 118% | [6] 124% | [7] 113% | [8] 111% | [9] 105% | [10] 112%

O=C(OC[C@H]1O[C@H](OC(=O)c2cc(O)c(O)c(OC(=O)c3cc(O)c(O)c(O)c3)c2)[C@H](OC(=O)c2cc(O)c(O)c(OC(=O)c3cc(O)c(O)c(O)c3)c2)[C@@H](OC(=O)c2cc(O)c(O)c(OC(=O)c3cc(O)c(O)c(O)c3)c2)[C@@H]1OC(=O)c1cc(O)c(O)c(OC(=O)c2cc(O)c(O)c(O)c2)c1)c1cc(O)c(O)c(OC(=O)c2cc(O)c(O)c(O)c2)c1
active: [9] 9.15%
inactive: [1] 34.9% | [2] 30.2% | [3] 48.3% | [4] 37.8% | [5] 49.8% | [6] 29.8% | [7] 13.8% | [8] 66.1% | [10] 33.2%

O=C(Nc1ccc(OCc2nnc(-c3ccccc3)o2)c(F)c1)Nc1ccc(Cl)c(C(F)(F)F)c1
inactive: [2] 24.5% | [3] 64.5% | [4] 26.8% | [5] 52.4% | [6] 36.3% | [7] 15.4% | [8] 35.6% | [9] 17.8% | [10] 14.9%
active: [1] -21%

O=C1NCN(c2ccccc2)C12CCN(CCCC(c1ccc(F)cc1)c1ccc(F)cc1)CC2
inactive: [1] 102% | [2] 66.1% | [3] 83.2% | [4] 48.5% | [5] 73.4% | [6] 47.7% | [7] 66.8% | [8] 69.3% | [9] 69.9% | [10] 94.2%

C=C(C)[C@@H]1C[C@H](O)Cc2cc(Cl)cc(Cl)c2N1
inactive: [1] 116% | [2] 99.6% | [3] 81.9% | [4] 103% | [5] 101% | [6] 105% | [7] 108% | [8] 100% | [9] 102% | [10] 99.3%

Cc1ccc(C(C)C)cc1NC(=O)Nc1ccc([N+](=O)[O-])cc1
inactive: [2] 15.2% | [3] 26.8% | [4] 28.2% | [8] 14.7%
active: [1] -61.9% | [5] 7.01% | [6] 6.68% | [7] -21.9% | [9] -10.7% | [10] 0.428%

COc1cc2c(c(OC)c1OC)-c1ccc(NN(C(=O)c3ccccc3)C(=O)c3ccccc3)c(=O)cc1[C@@H](NC(C)=O)CC2 (tested in a mixture with another compound)
active: [7] 2.09% | [8] -6.83%
inactive: [1] 66.6% | [2] 47.1% | [3] 68% | [4] 63.4% | [5] 20.8% | [6] 12.3% | [9] 74% | [10] 41.7%

COc1ccc2c(c1)/C(=C\c1c[nH]c3ccc(F)cc13)C(=O)N2
inactive: [1] 61.5% | [2] 81.9% | [3] 100% | [4] 65.1% | [5] 93.4% | [6] 69.5% | [7] 83.7% | [8] 99.9% | [9] 85.2% | [10] 42.8%

COc1cc(/C=C/C(=O)c2c(-c3ccc(Cl)cc3)nc3sc(C)nn23)cc(OC)c1OC
active: [1] -15.6%
inactive: [2] 53.3% | [3] 106% | [4] 74.8% | [5] 110% | [6] 89.7% | [7] 88.4% | [8] 109% | [9] 59.8% | [10] 19.3%

COC(=O)CCC1=C(C)/C(=C/c2[nH]c(-c3ccc[nH]3)cc2OC)N=C1C
active: [1] -57% | [7] -56.9% | [8] 1.28% | [10] -36%
inactive: [2] 10% | [3] 35% | [4] 23.4% | [5] 40% | [6] 25.9% | [9] 14.8%

CN1C(=O)C(=Cc2cn(Cc3ccccc3)c3ccc(Br)cc23)C(=O)N(C)C1=O
inactive: [1] 92.6% | [2] 97.9% | [3] 14% | [4] 107% | [5] 90.4% | [6] 97.3% | [7] 103% | [8] 113% | [9] 96.9% | [10] 83.7%

O=C(/C(=C/c1cccc([N+](=O)[O-])c1)c1ccccc1)c1ccccc1
active: [1] -7.27%
inactive: [2] 13% | [3] 74.5% | [4] 42.9% | [5] 105% | [6] 60.4% | [7] 23.4% | [8] 44.9% | [9] 35.8% | [10] 69.8%

C[n+]1ccc(C#N)c2ccccc21
active: [7] 4.02%
inactive: [1] 94.6% | [2] 111% | [3] 103% | [4] 64.7% | [5] 98.2% | [6] 70.5% | [8] 108% | [9] 101% | [10] 88.8%

COc1ccc2nc(NC(=O)c3cc(-c4ccc(F)cc4)n4nc(-c5ccccc5)cc4n3)sc2c1
inactive: [1] 83.5% | [2] 53.5% | [3] 85.6% | [4] 59.1% | [5] 67.6% | [6] 101% | [7] 67.9% | [8] 79.9% | [9] 70.9% | [10] 89.5%

CCOc1cc(-c2ccc[nH]2)[nH]c1/C=C1\N=C(C)C(C(=O)OC)=C1C
active: [1] -40.5% | [2] -45.8% | [3] -67.6% | [4] -38.6% | [5] -63.7% | [6] -45% | [7] -89.2% | [8] -23.3% | [9] -58.7% | [10] -63.8%

NC(N)=N/N=C(/c1ccccc1)c1ccc(Cl)cc1
inactive: [1] 172% | [2] 103% | [3] 96% | [4] 95.2% | [5] 81.2% | [6] 18.7% | [9] 82.6% | [10] 64.5%
active: [7] 5.42% | [8] -22.5%

COc1ccc(/C=C(\C#N)c2ccccc2)cc1
inactive: [1] 84.7% | [2] 92% | [3] 92.1% | [4] 85.9% | [5] 114% | [6] 87.9% | [7] 95.1% | [8] 85.7% | [9] 78% | [10] 88.6%
